Only some compounds are listed: those with a hit (about 19% of all), similar ones and a draw of the others.
DT40 TDP1 no CPT: qHTS for Inhibitors of human tyrosyl-DNA phosphodiesterase 1 (TDP1): qHTS in cells in absence of CPT; 420,000 compounds, 15% hits; Potency, µM (highest dose often 46.2 µM), actives largely listed as inhibitors; DT40 Tdp1-/- hTDP1 cells, no CPT, ATP luminescence, 48 h; further: nearly all actives have a fitted effect of over 55% in size
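Readout: luminescence from CellTiter-Glo after 30 min in the dark at RT. Cells: DT40 Tdp1-/- with stable hTDP1, 400/well. Exposure: compounds alone, ≥48 hr, 37 °C.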
HepG2 viability: kills HepG2 cells in TGF-b inhibitor counter-screen; Potency, µM (highest dose often 46.1 µM), most hits filed as cytotoxic; 410,000 compounds, 0.76% hits; AID 588856; HepG2 CAGA-GFP viability, ATP luminescence, 18 h
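CellTiter-Glo luminescence gave cytotoxicity after 18 hours at 37 degrees C. The cells were HepG2 CAGA-GFP in 1% FBS DMEM, stimulated with 500 pg/mL TGF-beta after compound addition. %Activity was normalised to no-cell wells (complete cell-killing) and DMSO (no toxicity), and curves were fitted and classified.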
TDP1 inh: blocks human tyrosyl-DNA phosphodiesterase 1 | Q9NUW8 | recombinant TDP1, AlphaScreen DNA substrate cleavage | Potency, µM (titrated, usually from 130 µM), most hits filed as inhibitors | 350,000 compounds, 0.28% hits | AID 485290; further: nearly all actives have a fitted effect of over 40% in size
Target sequence (Q9NUW8 whole entry, looked up): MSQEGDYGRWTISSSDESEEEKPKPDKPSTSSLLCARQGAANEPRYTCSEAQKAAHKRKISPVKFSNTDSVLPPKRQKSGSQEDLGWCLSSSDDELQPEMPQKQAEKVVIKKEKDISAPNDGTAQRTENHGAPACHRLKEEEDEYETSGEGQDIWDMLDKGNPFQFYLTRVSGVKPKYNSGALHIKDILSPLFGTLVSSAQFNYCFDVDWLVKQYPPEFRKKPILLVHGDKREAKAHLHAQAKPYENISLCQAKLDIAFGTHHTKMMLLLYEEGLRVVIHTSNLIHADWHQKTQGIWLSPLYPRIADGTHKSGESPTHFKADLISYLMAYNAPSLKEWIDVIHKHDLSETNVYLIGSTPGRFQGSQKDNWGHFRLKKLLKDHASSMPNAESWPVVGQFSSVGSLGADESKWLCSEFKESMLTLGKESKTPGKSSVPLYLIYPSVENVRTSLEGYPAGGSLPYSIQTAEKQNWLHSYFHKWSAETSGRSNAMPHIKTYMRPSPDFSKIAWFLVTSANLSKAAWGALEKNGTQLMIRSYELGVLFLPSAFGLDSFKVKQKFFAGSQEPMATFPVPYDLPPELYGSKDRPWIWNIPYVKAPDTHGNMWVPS
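Recombinant E. coli-expressed Tdp1 (1 nM) preincubated with compound 15 min at RT, then 5'-biotin/3'-phosphotyrosine-FITC DNA substrate (15 nM) added for 5 min. AlphaScreen beads (10 ug/ml) added, 10 min RT; tyrosine-FITC cleavage read as signal loss.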
DT40 TDP1 CPT: growth inhibition of DT40 Tdp1-/-;hTDP1 cells with camptothecin (screen for TDP1 inhibitors). chicken DT40 Tdp1-/-;hTDP1 cells + 20 nM CPT, ATP luminescence, 48 h. Potency, µM (top dose mostly 46.2 µM), most hits filed as inhibitors. 420,000 compounds, 12% hits. AID 686979; further: nearly all actives have a fitted effect of over 55% in size
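Cell growth measured by CellTiter-Glo luminescence after a minimum 48 h, 37 C compound exposure with 20 nM CPT in Tdp1-knockout DT40 cells stably expressing hTDP1, seeded 400/well; qHTS titration format.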
TGFb SMAD3 inh: blocks TGF-b signaling. HepG2 CAGA-GFP TGF-b/SMAD3 reporter, GFP fluorescence, 18 h; TGF-beta stimulated, 500 pg/mL final. Potency, µM (series often up to 46.1 µM), hits mostly inhibitors. 410,000 compounds, 1.2% hits; further: nearly all actives have a fitted effect of over 65% in size
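First, reporter cells (HEPG2 CAGA-GFP) rested 2 h at 37 degrees C. Next, compounds were pinned in and TGF-beta added to 500 pg/mL final. After 18 h, GFP was imaged per cell and summed per well.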
IL-1B inflam inh: inflammasome signaling inhibition, IL-1 beta readout; 360,000 compounds, 4.7% hits; activity change, % at 57.5 µM; THP-1 LPS/ATP IL-1B secretion, AlphaLISA, 16 h; stronger effect = lower value; in the data active means activity change below about -50%; inconclusive means mostly about -30% to -49%
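THP-1 cells pretreated 1 hr with compounds (up to 57.5 uM final), then stimulated with LPS (250 ng/mL final) plus ATP (1.25 mM final); secreted IL-1B measured by AlphaLISA after 16 hr, decreased signal indicating inhibition.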
Hits are given with their value; 0 = inactive; ? = inconclusive; - = not tested or not shown; ! = not confirmed by another sample; [ ] = another dose, or the depositor's remark. Unless noted, the call rests on the fitted dose curve; in most records, active means well fitted curve in the direction sought with a large enough effect; inconclusive means small, poorly fitted or top-dose-only effect, or another doubt; inactive means no such curve, though single readings can be large; an effect the other way counts as inactive or inconclusive.

SMILES	DT40 TDP1 no CPT	HepG2 viability	TDP1 inh	DT40 TDP1 CPT	TGFb SMAD3 inh	IL-1B inflam inh
CCOC(=O)N1CCc2c(sc(NCc3sccc3C)c2C(=O)Nc2ccc(OC)cc2OC)C1	?	0	0	?	0	-
CC(=Nc1ccc(C)cc1)c1sc2ccccc2c1O	0	0	0	0	0	0
O=C(Nc1ccccc1C(F)(F)F)N1CC=C(c2c[nH]c3ccccc23)CC1	26µM	0	0	21µM	0	-
CC(C)NC(=O)N1CC[C@@]2(CCCN(S(=O)(=O)c3ccccc3)C2)C1	0	-	-	0	-	-
COC(=O)c1cc2oc(C)cc2n1Cc1ccc(C)cc1	?	0	0	0	0	-
Cc1sc2ncnc(N3CCC(C(=O)N4CC(C)SC4=Nc4ccc(Cl)cc4)CC3)c2c1C (stereo not drawn)	?	0	-	?	0	0
COc1cccc(-c2nc(SCC(=O)Nc3ccc4c(c3)OCCO4)c(-c3ccc(C)cc3)[nH]2)c1	23µM	0	0	?	?	-
CCCC1CCC(C(=O)Nn2c(C)nc3ccccc3c2=O)CC1 (stereo not drawn)	?	0	0	0	0	0
Cc1ccc(NC(=O)Cc2n[nH]c(=O)c3ccccc23)cc1S(=O)(=O)N1CCCCCC1	16µM	0	0	?	?	0
Cc1ccccc1-c1cc2nc(NCc3ccncc3)n(C)c(=O)c2s1	?	0	-	?	0	0
CC1CCN(C(=O)c2ccc(Br)c(S(=O)(=O)N3CCOCC3)c2)CC1	?	0	0	0	0	0
O=C1CCN(C(=O)c2ccccc2)c2ccccc21	0	0	-	0	0	0
Cc1cc(N/N=C/c2ccc(O)cc2O)nc(-n2nc(C)cc2C)n1	0.291µM	0	0	0.231µM	0	0
COc1cccc(OCc2nc3ccccc3n2C)c1	?	0	0	?	-	-
COc1c2occc2c(OC)c2c(=O)cc(C)oc12	?	0	0	?	0	0
O=c1cc(CN2CCN(S(=O)(=O)c3cccc(Cl)c3)CC2)c2ccc(O)cc2o1	18µM	0	0	?	0	0
CCOC(=O)Nc1ccc2c(CN3CCN(S(=O)(=O)c4ccccc4)CC3)cc(=O)oc2c1	?	0	0	13µM	0	0
COc1ccc(Cc2c(-c3cccc(Cl)c3)nc3ccc(Cl)cn23)c(C)c1	?	0	-	26µM	0	0
CNC(=S)N1N=C(c2ccccc2)CC1c1ccc(OC)c(OC)c1 (stereo not drawn)	0	0	0	0	0	0
CCc1ccc(N=C2NC(=O)CC(C(=O)Nc3ccc(OC)cc3)S2)cc1 (stereo not drawn)	0	0	-	0	0	-
COC(=O)c1cc(C)nc2c1C(=O)C(=O)C=C2N1CCOCC1	1µM	5µM	0	3.3µM	4.5µM	-100
COc1ccc2cc(C(=O)C3CCCN(C(=O)c4snnc4C)C3)ccc2c1 (stereo not drawn)	23µM	0	0	16µM	?	?
CN(C1CCCCC1)S(=O)(=O)c1ccc(NC(=O)Cn2nc(-c3ccc(F)cc3)ccc2=O)cc1	21µM	0	0	?	?	0
CC1CN(C(=O)c2ccccc2NS(=O)(=O)c2ccc(Cl)cc2)CC(C)O1 (stereo not drawn)	0	0	0	0	0	0
Cc1cc2nc(-c3ccco3)c(CC(C)(C)C)n2c(C)c1Br	23µM	0	-	23µM	?	0
SMILES	DT40 TDP1 no CPT	HepG2 viability	TDP1 inh	DT40 TDP1 CPT	TGFb SMAD3 inh	IL-1B inflam inh
CCOC(=O)C(Cc1ccc(NC(=O)/C(=C/c2ccc(OC(C)=O)cc2)NC(C)=O)cc1)N1C(=O)c2ccccc2C1=O (stereo not drawn)	?	0	0	?	0	0
CCn1c2ccccc2c2cc(NC(=O)CNCc3ccccc3OC)ccc21	5.8µM	0	0[0.0935 µM]	5.2µM	?	0
COc1ccc(-c2cc(C(=O)NC3CC3)c3ccccc3n2)cc1	?	0	0	?	0	0
CCc1cc2c(nc1CC)CCN(CC/C(C)=N/O[C@@H]1O[C@H](COC(C)=O)[C@H](OC(C)=O)[C@H](OC(C)=O)[C@H]1OC(C)=O)C2	-	-	0[21 µM]	-	-	-
CCOC(=O)c1ccc(-n2c(CN3CCOCC3)nc3ccc([N+](=O)[O-])cc3c2=O)cc1	0	0	0	0	0	0
COc1ccc(NC(=O)C2CCCN(c3nnc(C)c4c(C)n(-c5ccccc5)nc34)C2)cc1Cl (stereo not drawn)	16.4µM	17.8µM	0	10.3µM	15.8µM	-
COC(=O)Cn1ccc2cc(S(=O)(=O)N3CCCCC3)ccc21	?	0	0	21µM!	?	0
O=C(CSc1ccc(-c2cccs2)nn1)N1CCCCC1	0	0	0	0	0	0
O=C1CC(=O)Nc2cc(S(=O)(=O)Nc3cccc(Br)c3)ccc2N1	0	0	0	0	0	-
C(=C\c1ccc2ccccc2n1)/c1cccnc1	16µM	0	-	22µM	0	-
Cc1cc(C(=O)Nc2ccc(C(C)C)cc2)c2c(C)nn(-c3ccccc3)c2n1	-	0	0	-	0	-
Cc1ccc(-n2nc(CO)c(C(=O)NCCCCc3ccccc3)n2)cc1C	0	0	0	0	0	-
Cc1ccccc1OCCCSc1nc2ccccc2[nH]1	16µM	0	0	?	?	-81
Nc1ccc(S(=O)(=O)Nc2nccc(/C=C/c3ccc(Cl)cc3Cl)n2)cc1	0	0	0	0	0	0
Cc1ccccc1CN1CCN(Cc2cc(=O)c3ccccc3[nH]2)CC1CCO (stereo not drawn)	0	0	-	0	0	0
COc1cc2c(cc1OC)CN(C1CCC(C(C)(C)C)CC1)CC2 (stereo not drawn)	21µM	0	-	?	0	-
Cc1ccccc1OCCC(=O)N(CC(=O)Nc1ccccc1C(F)(F)F)Cc1ccco1	0	0	-	0	0	0
C#CCSc1nc(=O)c2cccnc2n1-c1ccc(C)cc1	5.8µM	0	0	5.17µM	0	0
COc1ccc(-c2csc(NC(=O)C3CCN(c4ncnc5sc(C)c(C)c45)CC3)n2)cc1OC	2.59µM	0	0	2.91µM	0	0
CCc1ccc(S(=O)(=O)Nc2cccc(-c3ccc4nnc(C)n4n3)c2)s1	16µM	0	0	23µM	0	0
COc1ccc(CCNC(=O)CCn2c(=O)c3cccn3c3ccc(F)cc32)c(OC)c1OC	8.2µM	0	0	13µM	?	0
O=C(COc1cccc2c1CCN(Cc1ccccc1F)C2=O)N1CCCCC1	20.6µM	0	0	?	0	0
